This passage reports composite z-score and composite Z-score results from PubChem BioAssay.

The source made the active and inactive calls.

For one assay, the target named is Albumin (Bos taurus) (UniProt P02769). Nature of the assay: compounds binding labelled BSA control protein – biochemical, small-molecule microarray, Alexa647 label, 635/667 nm fluorescence, artefact control for SMM control protein annotation, profiling panel (AID 1118).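 Further: score merges 667 nm emission intensity and signal-to-noise per printed compound spot.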 The following applies: BSA-A647 binding, fluorescence 635 nm, higher = more signal.
Assay [1] is described as follows: probe aXIP binding to arrayed compounds – biochemical, NeuroSMM set, 635/667 nm fluorescence, primary screen (AID 1119).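 Further: probe is the protein aXip251-270 applied at 1 µg/mL to compound-printed slides; binding of probe to printed compounds measured as 667 nm fluorescence plus signal to noise.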 The following applies: small-molecule microarray, higher = more signal, called active from +8 up or from −8 down.
Assay [2] can be described thus: probe aNOTCH3 binding on compound microarray – biochemical, small-molecule microarray, 635/667 nm fluorescence, primary screen (AID 1120).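 Further: probe is a biotin-tagged antibody raised against NOTCH3 rather than NOTCH3 protein; score merges spot fluorescence near 667 nm with spot signal to noise.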 Conditions: higher = more signal.
A short description of assay [3]: probe aNOTCH2 binding on compound microarray – biochemical, small-molecule microarray, 635/667 nm fluorescence, primary screen (AID 1121).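 Further: score merges feature fluorescence read at 667 nm with its signal to noise.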 The following applies: higher = more signal.
Assay [4] has as its target Carbonic anhydrase 2 (Homo sapiens) (UniProt P00918). Nature of the assay: compounds binding carbonic anhydrase 2 – biochemical, small-molecule microarray, Alexa647-labelled CAII, profiling panel (AID 1122). The following applies: CAII-A647 binding fluorescence, higher = more signal.
Assay [5] in a line: COS7 lysate on small-molecule microarray, probe aHis, 635 nm (AID 1123).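 Further: z-score combines 667nm fluorescence intensity with signal-to-noise per printed compound spot.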 Conditions: COS7 cell lysate, fluorescence, higher = more signal.
Assay [6] is described as follows: probe aLAP1 signal on lysate-treated microarray – cell lysate, small-molecule microarray, COS7 lysate, primary screen (AID 1124).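 Further: lysate comes from COS7 cells expressing LAP1 and is applied at 0.3 µg/mL; score merges spot fluorescence near 667 nm with signal-to-noise over triplicate slides.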 The following applies: probe aLAP1, fluorescence, higher = more signal.
The test system of the next assay is Sam68 (KHDRBS1). Put plainly: compounds binding KHDRBS1 protein – biochemical, small-molecule microarray, 635 nm fluorescence, primary screen (AID 1125).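 Further: score merges 667 nm channel intensity with signal to noise over triplicate slides.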 Conditions: higher = more signal.
Assay [7] has as its system Chordin-like protein 2 (CHRDL2). Put plainly: compounds binding chordin-like 2 – biochemical, small-molecule microarray, 635 nm fluorescence, primary screen (AID 1126).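 Further: printed compound slides probed with Chrdl2 protein at 4 µg/mL for 1 h at 4 C; score merges 667 nm emission intensity with signal to noise over three replicate slides.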 The following applies: fluorescence 635 nm, higher = more signal.
In assay [8] the target is Concanavalin-A (Canavalia ensiformis) (UniProt P02866). Nature of the assay: compounds binding concanavalin A lectin – biochemical, small-molecule microarray, Alexa647 label, 635 nm, artefact control for SMM control protein annotation, primary screen (AID 1127).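 Further: z combines 667 nm emission intensity with signal-to-noise across three replicate slides.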 Conditions: ConA-A647 binding fluorescence, higher = more signal.
Concanavalin-A (Canavalia ensiformis), sequence (P02866 whole entry, looked up): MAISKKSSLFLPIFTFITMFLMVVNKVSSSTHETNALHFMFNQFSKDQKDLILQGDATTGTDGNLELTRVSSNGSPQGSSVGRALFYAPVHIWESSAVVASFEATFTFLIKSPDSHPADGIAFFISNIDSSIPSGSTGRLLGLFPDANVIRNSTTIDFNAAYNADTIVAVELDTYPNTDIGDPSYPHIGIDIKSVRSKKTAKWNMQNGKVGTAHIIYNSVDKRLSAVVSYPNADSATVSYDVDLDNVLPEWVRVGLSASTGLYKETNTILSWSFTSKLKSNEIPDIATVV

Albumin (Bos taurus), sequence (P02769 whole entry, looked up): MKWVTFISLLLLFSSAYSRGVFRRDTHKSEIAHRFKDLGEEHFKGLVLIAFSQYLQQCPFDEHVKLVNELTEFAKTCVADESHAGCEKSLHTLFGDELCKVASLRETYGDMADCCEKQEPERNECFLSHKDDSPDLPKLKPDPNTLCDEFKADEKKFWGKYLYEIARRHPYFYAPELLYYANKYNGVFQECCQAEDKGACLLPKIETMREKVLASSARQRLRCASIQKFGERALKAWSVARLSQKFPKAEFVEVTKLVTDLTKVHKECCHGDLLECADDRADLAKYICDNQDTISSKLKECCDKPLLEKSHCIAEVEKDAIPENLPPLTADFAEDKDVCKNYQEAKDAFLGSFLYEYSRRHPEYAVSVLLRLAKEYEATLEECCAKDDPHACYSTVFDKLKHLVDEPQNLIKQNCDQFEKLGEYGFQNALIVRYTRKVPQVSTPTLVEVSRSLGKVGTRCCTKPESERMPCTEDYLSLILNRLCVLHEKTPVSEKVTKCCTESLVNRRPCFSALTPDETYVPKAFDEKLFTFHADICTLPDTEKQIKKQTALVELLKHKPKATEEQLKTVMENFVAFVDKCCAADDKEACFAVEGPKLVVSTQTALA

For the compound `COC(=O)[C@H](C)NC(=O)CCC1CC(OC(=O)NCCc2ccc(F)cc2)CC2(CCCC(COC(=O)NCC(c3ccccc3)c3ccccc3)O2)O1` (stereo not given in full), the composite z-score with Albumin (Bos taurus) is 0.675; in assay [2], -0.0932; in assay [3], -0.1; in [4] it was 0.343; in assay [5], 1.44; in assay [6], 0.031. In addition, the composite z-score in the assay on Sam68 (KHDRBS1) was 1.22; in [7], 0.17; in assay [8] it was 0.714. Further, the composite Z-score in [1] is 0.269 (inactive).

For the compound `CC(C)(C)N1CC=CC23O[C@@H]4C=CCCOC(=O)C4[C@H]2C(=O)N(CCCCCO)[C@@H]3C1=O` (stereo not given in full), the composite z-score was 0.568 with Albumin (Bos taurus); 0.285 in assay [2]; -0.175 in assay [3]; 0.874 in assay [4]; 0.518 in assay [5]; 0.726 in assay [6]. The composite z-score with Sam68 (KHDRBS1) was 0.598; in assay [7], -0.503; in assay [8], -0.339. Further, in assay [1], the composite Z-score was 0.08 (inactive).

With `c1ccc(C2NCCc3c2[nH]c2ccccc32)cc1` (stereo not given), the composite z-score is 0.0809 with Albumin (Bos taurus); 0.0876 in [2]; -0.053 in assay [3]; 0.743 in assay [4]; -0.0295 in [5]; -0.0502 in assay [6]. Also, the composite z-score was -0.409 in the assay with Sam68 (KHDRBS1), 0.195 in assay [7] and -0.082 in assay [8]. Also, the composite Z-score in assay [1] is -0.0389 (inactive).

As to `CCN1C(=O)[C@H]2[C@H]3[C@H](O)[C@H](O)CC(=NO[C@@H]4O[C@H](CO)[C@@H](O)[C@H](O)[C@H]4O)[C@@H]3CC[C@H]2C1=O`, the composite z-score is -0.647 with Albumin (Bos taurus); -0.213 in [2]; -0.203 in [3]; -0.12 in [4]; -1.22 in assay [5]; -0.378 in assay [6]. Further, the composite z-score was -1.5 in the assay on Sam68 (KHDRBS1), -0.229 in assay [7] and -1.14 in [8]. Further, the composite Z-score in [1] was 0.103 (inactive).

As to `CCOC(=O)[C@H](CC(C)C)NC(=O)CCC1CC(OC(=O)NCc2cccc3ccccc23)CC2(CCCC(COC(=O)NCCN3CCOCC3)O2)O1` (stereo not given in full), the composite z-score with Albumin (Bos taurus) was 0.363; in [2] it was -0.0014; in assay [3] it was -0.19; in [4] it was 0.306; in assay [5] it was 0.934; in [6], 0.324. Besides, the values for the composite z-score (in the assay on Sam68 (KHDRBS1); in assay [7]; in assay [8]) were 1.3, 0.915 and 0.793, respectively. Also, the composite Z-score in assay [1] is 0.0928 (inactive).

Turning to `COCC(=C=CC[C@@H](O)c1ccccc1OCCO)CCO`, the composite z-score with Albumin (Bos taurus) is -0.0934; in [2], 0.0596; in [3], -0.0811; in assay [4], 0.763; in assay [5], 0.994; in assay [6] it was -0.0546. Further, the values for the composite z-score (in the assay on Sam68 (KHDRBS1); in [7]; in assay [8]) were 0.567, 0.22 and -0.192, respectively. For the same compound, the composite Z-score in assay [1] is 0.493 (inactive).

Regarding `C#CCCCON=C1C[C@@H](O)[C@@H](O)[C@@H]2[C@@H]3C(=O)N([C@@H](C)c4ccccc4)C(=O)[C@@H]3CC[C@H]12`, the composite z-score with Albumin (Bos taurus) is 0.161; in [2], 0.0494; in assay [3] it was -0.0554; in assay [4], -0.0339; in assay [5], -0.0684; in [6] it was 0.0595. For the same compound, the composite z-score in the assay with Sam68 (KHDRBS1) came to 0.513; in assay [7], 0.523; in assay [8] it was 0.282. Besides, the composite Z-score in assay [1] was -0.26 (inactive).

`O=C1[C@H]2[C@H]3[C@H](O)[C@H](O)CC(=NOC[C@@H](O)COCc4ccco4)[C@H]3CC[C@H]2C(=O)N1C1CCCCC1`: the composite z-score with Albumin (Bos taurus) is -0.709; in assay [2], 0.0459; in assay [3], -0.258; in assay [4], -0.379; in assay [5] it was -0.317; in [6] it was -0.342. The figures for the composite z-score (with Sam68 (KHDRBS1); in [7]; in assay [8]) were 0.191, 1.42 and -0.843, respectively. The composite Z-score in [1] was -0.47 (inactive).

Consider `Cc1ccc(S[C@]2(C(=O)O)CC(=O)N(Cc3ccccc3)[C@@H]2c2ccc(CO)cc2I)cc1`, for which the composite z-score is 0.258 in the assay with Albumin (Bos taurus); -0.206 in [2]; -0.13 in [3]; 0.701 in assay [4]; 0.921 in assay [5]; 0.223 in assay [6]. The composite z-score in the assay with Sam68 (KHDRBS1) was 0.21; in assay [7] it was 0.347; in assay [8], 0.883. For the same compound, the composite Z-score in assay [1] is -0.523 (inactive).

With `CCN1C(=O)[C@H]2[C@H]3[C@H](O)[C@H](O)CC(=NOC(C)CN4CCCCc5nc(C)c(C)cc54)[C@@H]3CC[C@H]2C1=O` (stereo not given in full), the composite z-score in the assay with Albumin (Bos taurus) was -0.428; in assay [2], -0.0511; in assay [3], -0.0539; in assay [4], -0.144; in [5], -0.144; in assay [6], 0.0096. Moreover, the composite z-score in the assay on Sam68 (KHDRBS1) is 0.238; in assay [7], 1.22; in assay [8] it was -0.0891. For the same compound, the composite Z-score in [1] was -0.467 (inactive).

`O=C1[C@H]2[C@H]3[C@H](O)[C@H](O)CC(=NOC[C@@H](O)COCc4ccco4)[C@H]3CC[C@H]2C(=O)N1c1cccc(Oc2ccccc2)c1`: the composite z-score was 0.355 in the assay with Albumin (Bos taurus); -0.304 in assay [2]; -0.133 in [3]; 0.364 in assay [4]; -0.607 in assay [5]; 0.137 in [6]. Besides, the results for the composite z-score (in the assay with Sam68 (KHDRBS1); in assay [7]; in assay [8]) were -0.572, -0.573 and -0.785, respectively. The composite Z-score in assay [1] is -0.705 (inactive).

As to `C=C(/C(=C/C[C@@H](OC(=O)c1ccncc1)c1ccc(OCCO)cc1)c1cnc2ccccc2c1)C(C)C`, the composite z-score with Albumin (Bos taurus) is 0.155; in [2], 0.201; in assay [3] it was -0.134; in assay [4], 0.675; in assay [5], -0.842; in [6] it was 0.727. The composite z-score in the assay on Sam68 (KHDRBS1) was 1.22; in assay [7] it was 0.952; in assay [8], 1.08. Moreover, the composite Z-score in assay [1] was -0.128 (inactive).

`CO[C@H]1O[C@H](CO)[C@@H](OC(=O)Nc2ccc3c(c2)OCO3)[C@H](OC(=O)Nc2ccccc2-c2ccccc2)[C@@H]1OC(=O)Nc1ccccc1-c1ccccc1`: the composite z-score came out at 0.929 in the assay with Albumin (Bos taurus); 0.276 in [2]; 0.186 in assay [3]; 0.543 in [4]; 2.08 in [5]; 0.429 in assay [6]. Further, the values for the composite z-score (in the assay on Sam68 (KHDRBS1); in [7]; in assay [8]) were 1.28, -0.116 and 1.17, respectively. Further, in assay [1], the composite Z-score was 0.558 (inactive).

For `CCCCCN1CC=CC23O[C@@H]4C=CCOC(=O)[C@@H]4[C@H]2C(=O)N(CCCCCCO)[C@@H]3C1=O` (stereo not given in full), the composite z-score is 0.798 with Albumin (Bos taurus); -0.306 in assay [2]; -0.0811 in assay [3]; 0.81 in [4]; 0.629 in assay [5]; 0.902 in [6]. The composite z-score was -0.662 in the assay on Sam68 (KHDRBS1), -1.21 in assay [7] and -0.367 in assay [8]. Besides, the composite Z-score in assay [1] was 0.401 (inactive).

Take `CC(C)=CCCC(C)=CCON=C1[C@H]2CCn3c(=O)n(C)c(=O)n3[C@H]2[C@H](O)[C@@H]2O[C@H]12`: the composite z-score with Albumin (Bos taurus) was -0.286; in assay [2] it was 0.0297; in assay [3], -0.14; in assay [4], 0.295; in assay [5], 0.482; in assay [6] it was 0.644. Further, the composite z-score in the assay with Sam68 (KHDRBS1) came out at 1.27; in [7] it was 0.916; in assay [8] it was 0.941. In addition, the composite Z-score in assay [1] was -0.0793 (inactive).
